# Screening data: PubChem, National Center for Advancing Translational Sciences (NCATS)
# This is a sample that favours compounds with a hit; in the whole collection about 17% have one here.
# HT1080 IDH1KD tx: toxicity to HT-1080 IDH1 knockdown cells (counter line); HT-1080 IDH1 knockdown viability, ATP luminescence, 48 h; Potency, µM (titrated, usually from 46.1 µM), inactives show at the highest dose activity, negative = toxicity, hits mostly cytotoxic; actives 2% (n = 360,000); AID 686971;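 also: 0% = DMSO wells and -100% = cell-free medium wells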
#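 % activity derives from luminescence (CellTiter-Glo), normalised to DMSO and no-cell wells. HT-1080-IDH1KD cells, 750/well, had 48 h compound exposure at 37 °C.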
# HT1080NT lethal: kills 2HG-producing HT-1080-NT fibrosarcoma cells; Potency, µM (titrated, usually from 46.1 µM), for inactives: top-dose activity, negative = less viability, actives largely listed as cytotoxic; actives 1.6% (n = 360,000); HT-1080-NT fibrosarcoma viability, CellTiter-Glo ATP luminescence, 48 h;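 also: NT is the 2HG producing partner of a matched IDH1 knockdown line; 0% = DMSO-treated cells and -100% = media-only wells without cells; nearly all actives have a fitted effect of over 55% in size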
#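 Toxicity toward the 2HG-producing NT line was scored as %Activity, normalised to DMSO and no-cell wells, from CellTiter-Glo luminescence after 48 hours' treatment.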
# HepG2 viability: HepG2 cytotoxicity, counter-screen for TGF-b inhibitors. HepG2 CAGA-GFP viability, ATP luminescence, 18 h. Potency, µM (highest dose often 46.1 µM), inactives show at the highest dose activity change, negative = cytotoxicity, usual class: cytotoxic. actives 0.76% (n = 410,000). AID 588856
#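 CellTiter-Glo luminescence gave cytotoxicity after 18 hours at 37 degrees C. The cells were HepG2 CAGA-GFP in 1% FBS DMEM, stimulated with 500 pg/mL TGF-beta after compound addition. %Activity was normalised to no-cell wells (complete cell-killing) and DMSO (no toxicity), and curves were fitted and classified.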
# TGFb inhibitor: inhibitors of TGF-b signaling | HepG2 CAGA-GFP TGF-b/SMAD3 reporter, GFP fluorescence, 18 h; TGF-beta stimulated, 500 pg/mL final | Potency, µM (doses to about 46.1 µM), without a hit: at the top dose activity, negative = inhibition, most hits filed as inhibitors | actives 1.2% (n = 410,000) | AID 588855; also: % is scaled to controls: 0 for no effect and ±100 for the full control effect; nearly all actives have a fitted effect of over 65% in size
#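 Using HEPG2 CAGA-GFP reporter cells at 1000 cells/well, we pinned test compounds, stimulated with recombinant TGF-beta (500 pg/mL final) and measured total well GFP after 18 h.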
# TDP1 cell noCPT: qHTS for Inhibitors of human tyrosyl-DNA phosphodiesterase 1 (TDP1): qHTS in cells in absence of CPT | DT40 Tdp1-/- hTDP1 cells, no CPT, ATP luminescence, 48 h | Potency, µM (highest dose often 46.2 µM), for the others: at the top dose activity change, negative = growth inhibition, most hits filed as inhibitors | actives 15% (n = 420,000) | AID 686978, 2013; also: % is scaled to controls: 0 for no effect and ±100 for the full control effect; nearly all actives have a fitted effect of over 55% in size
#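 Stably hTDP1-transfected Tdp1-null chicken DT40 cells were treated with library compounds minus camptothecin and grown for at least 48 hr at 37 °C, after which cellular ATP was quantified by luminescence.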
# DT40 TDP1 CPT: DT40-hTDP1 cell growth loss with CPT; Potency, µM (titrated, usually from 46.2 µM), inactives show at the top dose activity change, negative = growth inhibition, hits mostly inhibitors; chicken DT40 Tdp1-/-;hTDP1 cells + 20 nM CPT, ATP luminescence, 48 h; actives 12% (n = 420,000); also: % is scaled to controls: 0 for no effect and ±100 for the full control effect; nearly all actives have a fitted effect of over 55% in size
#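 Chicken DT40 Tdp1-/- cells complemented with human TDP1, 400 cells/well, exposed to compounds plus 20 nM camptothecin for at least 48 h at 37 C; viability read as ATP content by CellTiter-Glo luminescence.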
# Starred values were filed as active, the others as inactive; ? = inconclusive; / = no result given; [ ] = dose if it differs, or a comment. Calls follow the shape of the dose curve; as a rule, active = well fitted curve in the direction sought with a large enough effect; inconclusive = small, poorly fitted or top-dose-only effect, or another doubt; inactive = no such curve, though single readings can be large; an effect the other way counts as inactive or inconclusive. Potency is read from the fitted curve at half-maximal effect.
SMILES,HT1080 IDH1KD tx,HT1080NT lethal,HepG2 viability,TGFb inhibitor,TDP1 cell noCPT,DT40 TDP1 CPT
COc1ccccc1NC(=O)C1=C(C)Nc2nc(SCc3ccccc3)nn2C1c1cccc(O)c1 (centres undefined),/,/,-18.6%,?,23.1µM*,?
CCN(CC)CCNC(=O)c1cc(Sc2nnc(C)s2)nc2ccccc12,4.5%,3.7%,-13.6%,-13.7%,-2.4%,7.1%
COc1ccc([C@H]2CC(=O)C=C(c3cccc4c3Oc3ccccc3S4)C2)cc1OC,-13.4%,-17.4%,-19.2%,-13.2%,13µM*,16.4µM*
COc1ccc(/C=C2\SC(=O)N(CCC(=O)N3CCCCC3CCO)C2=O)cc1 (centres undefined),13.1%,7.5%,-12.2%,1.3%,20.6µM*,?
COc1cc(/C=N\NC(=O)c2ccc(Cl)cc2)ccc1Oc1ccc([N+](=O)[O-])cn1,-13.6%,-13.3%,1.2%,-9.4%,-19.6%,-3.6%
CCN(Cc1nc2cc(Cl)ccc2c(=O)[nH]1)C(=O)CN1C(=O)NC2(CCCCC2C)C1=O (centres undefined),0.3%,0.1%,-14.1%,-1.2%,-13.5%,-12.2%
CC(=O)Nn1c(COc2ccccc2C)nc2ccccc2c1=O,-0.1%,2.3%,-3.1%,-15.7%,2.1%,-2.3%
COc1ccc(-c2cc(C(=O)N3CCN(C(c4ccccc4)c4ccccc4)CC3)no2)cc1,-16.0%,-1.4%,-31.2%,-18.7%,?,23.1µM*
O=C(O)C1CC(Br)C(Br)CC1C(=O)O (centres undefined),2.2%,7.4%,-0.1%,4.5%,-27.2%,-8.7%
CCOc1ccccc1N1CC(c2nc3ccccc3n2CCOc2ccccc2OC)CC1=O (centres undefined),/,/,-19.8%,0.0%,?,?
O=C(NC(=S)Nc1nc2ccc(F)cc2s1)c1ccco1,1.4%,7.7%,14.3%,-4.5%,2.91µM*,4.11µM*
CC(C)c1ccc(NC(=O)C(c2ccc3c(c2)OCO3)N2CCCCC2)cc1 (centres undefined),-8.3%,-10.1%,-20.7%,?,23.1µM*,18.4µM*
Cc1ccc(-c2nc(NC(=O)CSc3nnc4scc(-c5ccccc5)n34)ns2)cc1,0.3%,-18.2%,-3.1%,-7.8%,20.6µM*,18.4µM*
O=C(Nc1c(C(=O)N2CCN(c3ccccn3)CC2)oc2ccccc12)c1cccc([N+](=O)[O-])c1,20.5%,5.3%,-5.2%,10.3%,?,?
CCn1c(SCC(=O)NNC(=O)c2ccc(OC)cc2)nnc1-c1cccnc1,14.1%,20.2%,0.4%,9.8%,?,14.0%
Cn1ccsc1=NC(=O)c1cc(S(=O)(=O)N2CCOCC2)ccc1F,3.4%,4.7%,-13.4%,0.7%,-9.7%,-12.3%
CCOC(=O)N1CCC(NC(=O)c2ccc3c(c2)N=C(C)c2c(C)ccc(C)c2S3)CC1,2.31µM*,2.06µM*,-21.1%,?,1.16µM*,2.06µM*
CCOC(=O)c1sc(=S)n(-c2ccccc2OC)c1N,-0.2%[9.24 µM],0.1%,-2.6%,-18.8%,23.1µM*,?
Cc1cccc2c(N=O)c(O)n(CCc3ccccc3)c12,0.0%,-3.8%,-47.3%,-28.0%,?,-45.0%
COCC1CCN(Cc2cn[nH]c2-c2cc3ccccc3o2)C1 (centres undefined),-2.0%,-6.0%,-12.8%,10.8%,-25.3%,-12.9%
CC(C)(C)c1ccc(-c2nnc(SCCC#N)n2C2CCCC2)cc1,?,?,-14.7%,?,18.4µM*,18.4µM*
CCOC(=O)c1sc(NC(=O)CSc2n[nH]c(-c3ccccc3)n2)c(C#N)c1C,?,?,-23.6%,?,?,11.6µM*
Cc1cc(NC(=O)c2cc3cccc([N+](=O)[O-])c3[nH]2)ccc1F,-28.1%,?,-3.3%,?,20.6µM*,?
CCc1ccc(-c2nc(CSCC(=O)N3CCN(c4ncccn4)CC3)c(C)o2)cc1,1.0%,-5.6%,-10.6%,?,?,?
COc1cc(CC(=O)NCCCc2ccccc2)cc(OC)c1OC,8.1%,2.4%,-10.5%,-11.7%,20.6µM*,?
SMILES,HT1080 IDH1KD tx,HT1080NT lethal,HepG2 viability,TGFb inhibitor,TDP1 cell noCPT,DT40 TDP1 CPT
CCc1ccc(-n2c(SCc3nc(-c4cc(OC)ccc4OC)no3)nnc2-c2ccccc2)cc1,/,/,-29.7%,?,20.6µM*,18.4µM*
Cc1cccc(N2CCN(C(=O)C3CCN(c4ncnc5c4nc4n5CCCCC4)CC3)CC2)c1C,0.0%,-2.1%,-10.7%,?,18.4µM*,18.4µM*
O=C(NCCCO)C(=O)NCC(c1ccc2c(c1)OCO2)N1CCOCC1 (centres undefined),/,/,2.3%,2.1%,-1.4%,-6.0%
C/C(=N\NC(=O)c1nnn(-c2nonc2N)c1CN1CCc2ccccc21)c1ccccc1O,0.0%,-11.9%,-83.9%,?,6.51µM*,6.51µM*
COc1ccccc1C(CNC(=O)C1CCN(C(=O)Nc2ccccc2)CC1)N1CCCC1 (centres undefined),2.8%,3.8%,-2.2%,-7.9%,14.2%,-2.0%
COc1ccc(F)cc1-c1cc(NC=O)c2ncc(-c3cccc(C(F)(F)F)c3)n2c1,5.17µM*,?,12.6µM*,?,4.61µM*,5.17µM*
C[C@H](CO)N1C[C@H](C)[C@H](CN(C)S(=O)(=O)c2cn(C)cn2)Oc2ccc(NC(=O)Nc3ccc(C(F)(F)F)cc3)cc2CC1=O,23.1µM*,5.17µM*,-0.1%,?,13µM*,?
Cc1ccc(O)c(N=Nc2ccccc2)n1,-6.5%,?,-12.3%,0.9%,16.4µM*,2.91µM*
CCCN1CCN(CC(O)COC(c2ccc(OC)cc2)c2ccc(OC)cc2)CC1 (centres undefined),25.7%,12.3%,-8.7%,29.0%,-15.1%,-15.7%
O=c1c(-c2cccs2)nc2cnc(N3CCOCC3)nc2n1-c1ccccc1,/,/,/,/,-16.5%,-9.1%
Cc1cccc(NC(=O)c2c(C)oc3ncn(CC(C)C)c(=O)c23)n1,/,/,-2.5%,-2.6%,9.2µM*,10.3µM*
Cc1ccc(NC(=O)Cn2c(O)c(N=NC(=O)c3cc4ccccc4cc3O)c3ccccc32)cc1,?,20.6µM*,-42.1%,0.0%,7.31µM*,7.31µM*
COc1cc([N+](=O)[O-])ccc1NC(=O)N1CCCCCC1,0.5%,-8.1%,-11.3%,-6.6%,-19.6%,?
Cc1ccccc1C(=O)Nc1ccccc1C(=O)NCC(C)C,-0.6%,-3.4%,3.2%,33.2%,?,?
COc1ccc(-c2cc(C(=O)NCCc3ccccc3)c3c(-c4ccccc4)[nH]nc3n2)cc1OC,/,/,-39.4%,?,?,16.4µM*
